CendR NRP1 mod: NRP-1/CendR interaction modulation. FAM-RPARPAR peptide binding to NRP-1, fluorescence polarization. inhibition, % at 25 µM. hit rate 0.85% among 360,000. AID 602438. O14786;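 active = inhibition or corrected inhibition above about 18%, plus a signal ratio from 0.5 to 1.5, limit read from the data, passing the limit was not always enough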
beta cell repl: induces beta-cell replication in MIN6 cells. MIN6 cells proliferation, ATPlite luminescence, 48 h; cells starved in 0.2% serum; 100% = growth in 10% serum. proliferation, % at 10 µM. hit rate 0.29% among 330,000. AID 2380;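 active = compounds whose signal lies at least 3.5 SD above the mean of all wells on their plate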;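 also: 0% = DMSO-treated cells in low-serum medium and 100% = 10% serum control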
VLA-4 inh: inhibition in a human VLA-4 binding assay; P13612; VLA-4 expressing cells, ligand binding flow cytometry; inhibition, % (about 7 µM as worked out from the volumes in the protocol); hit rate 0.2% among 330,000; in the data active = inhibition above about 50%
Target sequence (P13612 whole entry, looked up): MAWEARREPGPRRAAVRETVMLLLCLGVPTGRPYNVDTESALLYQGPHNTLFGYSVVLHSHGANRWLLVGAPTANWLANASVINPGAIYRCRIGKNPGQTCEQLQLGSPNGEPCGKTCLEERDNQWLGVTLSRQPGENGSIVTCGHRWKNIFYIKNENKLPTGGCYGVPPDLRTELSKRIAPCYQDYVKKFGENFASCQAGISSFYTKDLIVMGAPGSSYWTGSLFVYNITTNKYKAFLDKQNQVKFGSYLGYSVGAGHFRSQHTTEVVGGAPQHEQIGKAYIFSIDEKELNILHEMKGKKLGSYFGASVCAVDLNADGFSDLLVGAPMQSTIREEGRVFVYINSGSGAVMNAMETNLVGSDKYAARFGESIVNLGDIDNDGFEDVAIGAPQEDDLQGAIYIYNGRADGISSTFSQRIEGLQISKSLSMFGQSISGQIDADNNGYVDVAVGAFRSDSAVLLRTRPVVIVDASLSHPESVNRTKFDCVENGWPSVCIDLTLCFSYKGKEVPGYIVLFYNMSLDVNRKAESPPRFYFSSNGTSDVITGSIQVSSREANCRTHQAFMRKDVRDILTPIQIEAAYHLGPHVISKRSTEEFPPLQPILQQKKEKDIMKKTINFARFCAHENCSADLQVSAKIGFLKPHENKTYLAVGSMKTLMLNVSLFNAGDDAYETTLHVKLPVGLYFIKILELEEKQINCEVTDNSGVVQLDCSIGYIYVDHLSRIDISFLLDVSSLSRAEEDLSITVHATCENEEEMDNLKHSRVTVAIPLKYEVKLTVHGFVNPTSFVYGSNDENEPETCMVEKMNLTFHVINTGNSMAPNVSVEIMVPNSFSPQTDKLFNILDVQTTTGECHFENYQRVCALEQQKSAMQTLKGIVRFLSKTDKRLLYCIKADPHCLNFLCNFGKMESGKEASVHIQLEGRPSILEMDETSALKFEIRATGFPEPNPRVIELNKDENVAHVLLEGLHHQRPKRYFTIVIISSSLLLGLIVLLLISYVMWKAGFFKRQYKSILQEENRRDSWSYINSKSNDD
APOBEC3A inh: human APOBEC3A DNA deaminase inhibition; inhibition, % at 20 µM; AID 493011; hit rate 0.41% among 330,000; recombinant A3A, FAM/TAMRA ssDNA deamination fluorescence;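 active = at least 40% inhibition at 20 µM here, with at most 30% in a related deaminase screen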;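 also: plate controls were A3A with DMSO for no effect and wells lacking A3A enzyme for full effect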
APOBEC3G inh: inhibitors of human APOBEC3G DNA deaminase; Q9HC16; hit rate 0.28% among 330,000; recombinant A3G, ssDNA deamination FAM/TAMRA fluorescence; inhibition, % at 20 µM;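 active = inhibition of at least 40% at 20 µM, with no more than 30% in the related APOBEC3A deaminase screen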;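 also: plate controls were DMSO wells with A3G for no effect and wells lacking A3G enzyme for full effect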
A3A conf: APOBEC3A (human) deaminase inhibition, confirmed; hit rate 63% among 1,400; inhibition, % at 20 µM; recombinant A3A, ssDNA deaminase UDG fluorescence assay; shares compounds with APOBEC3A inh;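 active = inhibition reaching a set limit, 80% of the first screen's cutoff, at 20 µM in any replicate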;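 also: plate controls were DMSO wells with A3A for no effect and wells lacking A3A enzyme for full effect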
UDG A3A counter: inhibits UDG, flagging false APOBEC3A inhibitors; inhibition, % at 20 µM; UDG counterscreen, FAM/TAMRA uracil oligo fluorescence; 1,000 tested, under 10 active; shares compounds with APOBEC3A inh; call rule not given here
* marks the source's active call; other numbers are inactive results; nt = no result given. Shown are actives, neighbours in structure and some others; about 1.8% of the full set was active somewhere.

SMILES	CendR NRP1 mod	beta cell repl	VLA-4 inh	APOBEC3A inh	APOBEC3G inh	A3A conf	UDG A3A counter
O=c1cc(CSc2nnc(-c3cccs3)n2Cc2ccccc2)nc2sc3ccccc3n12	-8	-6	-5	47*	22	24	nt
c1ccc(Sc2cccc3ccccc23)c(CNC2=NCCN2)c1	7	-5	3	58*	18	75*	2
CC(Sc1nnc(C2CC2)n1C1CC1)C(=O)NC1(C#N)CCCCC1 (centres undefined)	3	0	-11	-1	-2	nt	nt
COc1cc(Cl)c(C)cc1NC(=O)COC(=O)C1=COCCO1	8	1	-9	2	1	nt	nt
COc1ccc(OC)c(NC(=O)CCn2ccnc2)c1	4	-2	4	-4	-3	nt	nt
COc1cc(Nc2cccc[n+]2C)cc(OC)c1OC	-6	-2	-2	69*	29	62*	-5
Cc1ccc(NC(=O)C2=CN3CCS(=O)(=O)N=C3C=C2)cc1	2	0	10	-2	-2	nt	nt
CC(C)(C)S(=O)N1Cc2cc(CO)cc(CCO)c2[C@@H]1CCO (some centres undefined)	0	nt	nt	nt	nt	nt	nt
COc1ccccc1/C=C/CN1CCC(n2nccc2NC(=O)CCc2ccccc2)CC1	-12	-8	8	-2	-2	nt	nt
CCN(CC)c1ncnc2c1ncn2[C@H]1CN(CCOC)C[C@@H](CO)O1	2	nt	nt	nt	nt	nt	nt
Cc1ccc(C(=O)Nc2cc(Cl)ccc2-n2cncn2)o1	-17	-2	1	41*	-1	48*	4
Fc1cnc(N2CCOCC2)nc1N1CCc2ccccc21	11	3	3	1	-3	nt	nt
COc1ccc2nc(SCC(=O)NC3(C#N)CCCCC3)[nH]c2c1	5	6	1	8	0	nt	nt
COc1ccc(N2CC(C(=O)NCc3ccco3)CC2=O)cc1 (centres undefined)	-3	-3	11	41*	-1	46*	4
COc1ccc(C(=O)NCC(=O)OCCCOC(=O)CNC(=O)c2ccc(OC)c(OC)c2)cc1OC	14	3	1	42*	10	2	nt
COC(=O)C1=C(C)N(CC2CC2)C(=NCc2cc(OC)c(OC)c(OC)c2)N[C@H]1c1ccccc1	3	-6	9	47*	16	56*	-5
Cc1cc(-c2n[nH]c(=S)n2/N=C/c2cc([N+](=O)[O-])ccc2Cl)n[nH]1	-2	nt	nt	nt	nt	nt	nt
Cc1cc(C)n(-c2ccc(C(=O)NC(C)C)cc2)n1	-1	-2	12	-5	-4	nt	nt
CC(NC(=O)CNC(=O)[C@@H]1Cc2ccccc2CN1)c1ccccc1 (some centres undefined)	0	0	-101	-2	-2	nt	nt
Cc1cc(Cl)ccc1OCC(=O)N[C@@H](Cc1ccccc1)c1nc2ccccc2[nH]1	-2	-1	9	42*	15	24	nt
COC(C[C@H]1O[C@@H]1C(=O)COCc1ccccc1)OC	nt	-2	nt	-2	-7	nt	nt
COCCN(CC(=O)Nc1cccc(C)c1C)C(=O)CN1C(=O)NC2(CCCCC2)C1=O	1	1	-5	41*	6	49*	1
CC(C)(C)OC(=O)N1CC(O)CC1C(=O)OCC(=O)c1ccc(Cl)cc1 (centres undefined)	12	-2	-2	42*	5	2	nt
CC1CCC(C(C)C)C(OCC(O)C[N+]2(C)CCCCC2)C1 (centres undefined)	3	-2	7	78*	14	74*	3
COc1ccc(NC(=O)N(C)C[C@@H]2OCc3cn(nn3)CCCC(=O)N([C@H](C)CO)C[C@H]2C)cc1	13	nt	nt	nt	nt	nt	nt
CCN(CC)c1cc(C)c2ccccc2n1	-4	-2	4	57*	16	7	nt
CC(C)(C)OC(=O)N1CC(O)CC1C(=O)OCC(=O)c1ccc(-c2ccccc2)cc1 (centres undefined)	10	-4	2	83*	26	71*	-1
